ChEMBL document CHEMBL3988442, “University of Dundee, Small-Polar-MMV Screening Library” (2021)

Key:
[1] = target: T1, Aspartate--tRNA(Asp/Asn) ligase (Mycobacterium tuberculosis (strain ATCC 25618 / H37Rv)) (UniProt P9WFW3); assay: Assay for Asp RNA synthetase-1 from Mycobacterium tuberculosis; type: functional; parameters: scale not given: direction of the effect not stated beside the values; settings: 30 µM; also: in the data most compounds retested in dose-response had high values
T1 sequence (whole entry): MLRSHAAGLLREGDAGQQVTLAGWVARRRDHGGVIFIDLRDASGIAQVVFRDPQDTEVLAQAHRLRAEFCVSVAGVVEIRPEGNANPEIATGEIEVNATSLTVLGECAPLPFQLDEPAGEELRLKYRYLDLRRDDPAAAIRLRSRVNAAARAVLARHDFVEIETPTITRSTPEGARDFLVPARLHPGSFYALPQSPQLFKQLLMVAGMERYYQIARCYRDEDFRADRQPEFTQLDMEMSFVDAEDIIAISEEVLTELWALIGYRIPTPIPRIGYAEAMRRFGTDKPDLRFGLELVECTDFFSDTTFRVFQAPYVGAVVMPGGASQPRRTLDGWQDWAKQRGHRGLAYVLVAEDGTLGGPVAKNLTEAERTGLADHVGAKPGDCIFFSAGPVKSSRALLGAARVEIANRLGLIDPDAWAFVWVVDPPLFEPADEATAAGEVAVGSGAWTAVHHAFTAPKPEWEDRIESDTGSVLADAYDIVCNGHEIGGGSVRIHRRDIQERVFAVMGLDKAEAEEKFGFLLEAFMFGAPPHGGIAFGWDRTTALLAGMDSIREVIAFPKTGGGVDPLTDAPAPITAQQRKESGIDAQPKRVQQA

[2] = target: Shiga toxin 2 (Escherichia coli O157:H7) (UniProt P09385+P09386); assay: E. coli 0.157:H7 Shiga Toxin SOP - stx2 screening assay; type: functional; parameters: scale not given: direction of the effect not stated beside the values; settings: 30 µM

Structure (SMILES)	Percent Effect [1] [%]	Percent Effect [2] [%]
CCc1nc(CN2CCOC(Cn3nc(C)nc3C)C2)no1 (stereo not given)	3.17	28.4
Cc1cc(-c2ccc(C(=O)O)cc2)nc(C2CCCN(C(C)C)C2)n1 (stereo not given)	-0.0735	-2.97
COc1c(C2CCCN2C(=O)c2cccc(C(N)=O)c2)c(C)nn1C (stereo not given)	0.375	18
Cn1cc(CCC(=O)N2CCN(Cc3ccncc3)CC2)cn1	-1.76	1.29
CCc1nc2ccccc2c(=O)n1CC1(O)CCN(S(C)(=O)=O)CC1	4.54	-2.21
O=C(COc1coc(CN2CCCCC2)cc1=O)Nc1ccccc1Cl	0.319	-4.27
Cc1nc(CN2CCCC(N(C)Cc3cscn3)C2)no1 (stereo not given)	4.73	-14.1
Cc1ncc2c(n1)CN(CCCc1nc3ccccc3o1)CC2	6.8	-10.6
CC(C)Oc1ncccc1CNC(=O)c1ccco1	-4.72	-7.65
CN(CC(=O)N1CCCN(Cc2cscn2)CC1)c1cnccn1	-1.02	-25.9
